# High-throughput results: PubChem BioAssay, National Center for Advancing Translational Sciences (NCATS)
# D1 antagonist: Antagonist of Human D 1 Dopamine Receptor: qHTS. HEK293 TREx D1 cells, calcium flux, dopamine EC80; active compounds read low. activity change, negative = inhibition, % at 10 µM. 360,000 compounds, 3.2% hits. AID 504652, 2011; in the data active = activity change below about -30%; note: % is set by controls: 0 for no effect and ±100 for the full control effect
#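 HEK293 T-REx cells expressing inducible, force-coupled D1 receptor; no-wash Ca dye, 30–90 min RT. Cmpd → 180 s read at 1 Hz → EC80 DA → 180 s read.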
# TRHR agonist: qHTS for Small Molecule Agonists and Allosteric Enhancers of Human TRH Receptor: Primary Screen for Agonists; TRHR cells, calcium flux fluo-8, FDSS agonist mode; activation, % at 2 µM; 360,000 compounds, 0.18% hits; AID 493084, 2011; Thyrotropin-releasing hormone receptor (Homo sapiens), P34981; note: 0% is about no effect
# Target sequence (P34981 whole entry, looked up): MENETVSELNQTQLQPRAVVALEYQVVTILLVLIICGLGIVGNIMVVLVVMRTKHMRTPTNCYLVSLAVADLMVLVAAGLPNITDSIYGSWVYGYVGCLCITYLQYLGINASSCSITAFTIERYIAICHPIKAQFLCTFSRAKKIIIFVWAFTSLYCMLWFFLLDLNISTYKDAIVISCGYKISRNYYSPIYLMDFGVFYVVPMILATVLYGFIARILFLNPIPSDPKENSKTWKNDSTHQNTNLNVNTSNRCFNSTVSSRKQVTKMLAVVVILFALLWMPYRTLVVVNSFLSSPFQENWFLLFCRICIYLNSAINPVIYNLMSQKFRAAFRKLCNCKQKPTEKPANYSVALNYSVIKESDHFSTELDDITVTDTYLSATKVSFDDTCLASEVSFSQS
#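 Read-out: compound-evoked intracellular calcium rise in TRHR cells, fluo-8 dye, kinetic FDSS fluorescence at 1 s/cycle following a 10-cycle baseline. Cells cultured overnight before dye loading (30 min–1.5 h, RT).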
# TRHR PAM: qHTS for Small Molecule Agonists and Allosteric Enhancers of Human TRH Receptor: Primary Screen for Enhancers. Thyrotropin-releasing hormone receptor (Homo sapiens), P34981. 360,000 compounds, 0.66% hits. AID 493056, 2011. TRHR cells, fluo-8 calcium fluorescence, EC20 TRH enhancement. enhancement, % at 2 µM; in the data active = enhancement above about 30%; note: 0% is about no effect
#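 Enhancer read-out: after compound pinning and an initial kinetic agonist-mode read, an EC20 of TRH (10 nM final) was injected and fluo-8 calcium signal (Ex 480/Em 530) followed at 1 s/cycle for 100 cycles in TRHR-expressing cells.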
# D1 agonist: Allosteric Agonists of the Human D1 Dopamine Receptor: qHTS. HEK293 T-REx D1 cells, calcium flux, agonist mode. activation, % at 2 µM. D(1A) dopamine receptor (Homo sapiens), P21728. 360,000 compounds, 1% hits; note: 0% is about no effect
#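 Agonism was scored from calcium flux recorded over 180 s (1 read/s) after pintool compound addition, following a 10-cycle baseline. Cells were inducible force-coupled HEK293 TREx D1, plated overnight at 30 C and loaded with no-wash calcium dye.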
# D1 potentiator: Potentiators of Human D1 Dopamine Receptor: qHTS. D(1A) dopamine receptor (Homo sapiens), P21728. HEK293 TREx D1 cells, calcium flux, dopamine EC20 potentiation. potentiation, % at 10 µM. 360,000 compounds, 0.036% hits. AID 504651, 2011; in the data active = potentiation above about 30%; note: 0% is about no effect
# Numbers without * were called inactive; . = no result given. An excerpt weighted towards active compounds, which were near 4.6% of everything screened. Cut-off read from the data, not from the text of the source, unless noted: active = activation above about 30%; inactive = the rest.
SMILES,D1 antagonist,TRHR agonist,TRHR PAM,D1 agonist,D1 potentiator
Cn1nc(-c2ccccc2F)c2cc(C(=O)NCc3cccc(Cl)c3)sc21,0,1,2,3,1
CCc1ccc(NC(=O)C2CCCN2S(=O)(=O)c2cccc3nsnc23)cc1 (configuration not stated),-7,0,2,4,-5
CCOC(=O)Cn1c(=O)cc(C)c2c(C)nn(-c3cccc(F)c3)c21,-8,-1,1,19,-2
O=C(CSc1nc2ccccc2n1Cc1cccc(F)c1)NCc1ccccc1,0,-1,-4,3,0
CC(=O)c1cccc(NC(=O)NC2CCCc3ccccc32)c1 (configuration not stated),1,1,-7,3,-8
COc1cccc(CC2(CO)CCCN(C/C=C/c3ccccc3OC)C2)c1 (configuration not stated),19,-1,10,33*,-4
CCC(=NCCc1c(C)[nH]c2ccccc12)C1=C(O)CC(c2ccccc2)CC1=O (configuration not stated),25,0,-4,2,0
Cc1cccc(C)c1OCCN1C(=O)NC(C)(c2ccccc2)C1=O (configuration not stated),1,1,40*,5,0
COC(=O)/C=C/S(=O)(=O)c1ccc(NC(C)=O)cc1,8,1,33*,2,-1
CCc1ccc(OCC(=O)Nc2ccc3c(c2)c2ccccc2n3CC)c(Br)c1,-2,0,34*,0,-3
CCc1ccc(NC(=S)NC2CC3CCCC(C2)N3Cc2ccccc2)cc1 (configuration not stated),-29,0,7,20,1
O=C(c1cc(COc2ccc(F)cc2Cl)on1)N1CCN(C2CCCC2)CC1,-44*,-1,5,15,-3
O=C1C(Cl)=C(Nc2ccc(F)cc2)C(=O)N1CCc1ccccc1,-35*,1,4,2,-3
O=c1cc2nc(-c3ccccc3F)nc(SCc3ccc(Br)cc3)n2[nH]1,-13,0,0,6,-4
CCOC(=O)c1sc(NC(=O)CCN2C(=O)c3cccc([N+](=O)[O-])c3C2=O)c(C(=O)OCC)c1C,-33*,0,-4,2,2
CCNc1cccc2c1C(=O)N(C)C2=O,11,8,0,20,8
Cc1nc(C(=O)Nc2ccccc2)sc1C1(C)CC(c2cccc([N+](=O)[O-])c2)=NO1 (configuration not stated),-33*,2,5,4,-6
CCN(CC)S(=O)(=O)c1ccc2c(c1)N(CC(=O)Nc1cccc(C)c1C)C(=O)C1CCCN21 (configuration not stated),28,0,1,3,2
CCNC(=O)c1ccc2c(c1)sc1nc(-c3cccc(OC)c3)cn12,-4,0,-3,1,0
Cc1ccc(CN(C(=O)COc2c(C)cccc2C)C2CCS(=O)(=O)C2)o1 (configuration not stated),-43*,-1,-5,-2,2
COc1ccc(NC(=O)CCS(=O)(=O)c2ccc(OC)cc2)cc1,-42*,-2,5,-1,-12
CCc1nn(CC(=O)NCCN(CC(C)C)CC(C)C)c(=O)c2cc3sc(C)cc3n12,4,0,55*,-1,-3
CCOc1ccc(NC(=O)CSc2nc3nc(C)c(Cc4ccccc4)c(C)n3n2)cc1,12,0,-4,0,2
O=C(CN1C(=O)/C(=C\c2ccccc2Cl)Sc2ccccc21)NCCCN1CCOCC1,-1,2,-4,17,-9
COc1ccc(N2CCN(C(c3ccccc3F)c3sc4nc(-c5ccco5)nn4c3O)CC2)cc1 (configuration not stated),.,0,-3,1,-2
SMILES,D1 antagonist,TRHR agonist,TRHR PAM,D1 agonist,D1 potentiator
CCc1ccc(NC(=O)c2sc3nc(C)cc(C)c3c2NC(=O)c2ccccc2OC)cc1,0,0,40*,0,-2
CNC(=O)CCCN1C(=O)c2cccnc2Sc2ccccc21,-17,0,-4,2,-6
N#C/C(=C/c1ccc(-c2ccccc2)o1)c1nc(-c2cccs2)cs1,-8,68*,0,215*,-6
COc1ccccc1CNC(=O)CCC(=O)N1Cc2ccccc2Oc2ncccc21,8,0,-2,6,-3
N#Cc1ccc(NC(=O)Nc2cccc(C#N)c2)cc1,-63*,3,4,32*,-13
Cc1cccc(C(=O)Oc2c(Sc3ccccc3)c(C)nn2C(C)(C)C)c1,13,0,-3,2,3
COc1ccc(Cn2ccc3nc(C)c(C(=O)N4CCN(c5ccccc5OC)CC4)cc3c2=O)cc1,-33*,0,-2,-1,-1
Cc1nnc(SCc2nc(-c3ccc(Cl)cc3)no2)n1-c1ccc(F)cc1,-33*,-1,-2,23,-3
CCC(C)NC(=O)CNC(=O)c1nn(-c2ccc(OC)cc2)c(=O)c2ccccc12 (configuration not stated),-7,0,8,0,-5
COc1ccc(-n2ccnc(NCc3ccccc3OC)c2=O)cc1,-8,-1,0,3,-4
Cc1cccc(NC(=O)Nc2cccs2)c1C,-3,1,12,5,-3
Cn1c(=O)c2c(nc(SCC(=O)NCc3ccc4c(c3)OCO4)n2Cc2ccc(F)cc2)n(C)c1=O,-37*,0,-7,0,-22
COC(=O)c1ccccc1NC(=O)CCC(=O)N1CC(C)Sc2ccccc21 (configuration not stated),4,1,-3,3,-3
CCn1c(SCC(=O)Nc2sc(C)c(C)c2C#N)nnc1C(C)C,11,-1,31*,1,-3
COc1cccc(-c2nnc(-c3cc4cc(Cl)ccc4oc3=O)o2)c1,31,1,-5,1,-3
COc1ccc(C(CCN2CCCCC2)c2c(OC)cc(OC)c3c(-c4ccccc4)cc(=O)oc23)cc1 (configuration not stated),-43*,1,5,55*,-10
Cc1cccc(C)c1NC(=O)CNC(=O)c1ccccc1,-31*,1,-4,11,.
COc1ccc(CCn2c(N)cc(=O)[nH]c2=O)cc1OC,-48*,0,7,1,-7
CCc1ccc(NC(=O)c2ccc(S(=O)(=O)NCc3cccnc3)cc2)cc1,-34*,1,11,10,.
O=C(O)CCC(=O)N1N=C(c2ccccc2)CC1c1ccc2nccnc2c1 (configuration not stated),8,1,-4,1,-4
CNS(=O)(=O)c1cn(CC(=O)N2CCN(c3cc(C)ccc3C)CC2)cc1S(=O)(=O)NC,-20,0,-4,4,-2
O=C(Nc1ccc(Oc2cccnc2)cc1)C1CCCCN1Cc1ccc(CO)o1 (configuration not stated),1,0,5,2,1
